# Among all 420,000 compounds or so, about 64,000 (15%) were called active. Not shown: some 27% with an inconclusive outcome. These entries were drawn from the full list. Values without a mark were called inactive. Calls come from the whole dose curve; as a rule, active = well fitted inhibition curve with a large enough effect; inconclusive = small, poorly fitted or top-dose-only effect; inactive = flat fitted curve, though single readings scatter.
# Assay: qHTS for Inhibitors of human tyrosyl-DNA phosphodiesterase 1 (TDP1): qHTS in cells in absence of CPT; note: nearly all actives have a fitted effect of over 55% in size
# Details: DT40 Tdp1-/- hTDP1 cells, no CPT, ATP luminescence, 48 h; activity change, negative = growth inhibition: at 46.2 µM (top of the series)
# Outline: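 Growth of hTDP1-complemented DT40 Tdp1-knockout cells is measured by ATP luminescence after at least 48 hr compound exposure at 37 °C, with DMSO substituting for the 20 nM CPT used in the parallel screen.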
# % is set by controls: 0 for no effect and ±100 for the full control effect; potency is the fitted concentration of half-maximal effect.
SMILES,"activity change, negative = growth inhibition",Potency
CC(=O)Nc1cccc(-c2ccnc3c2CC(C)(C(=O)NCc2ccccc2)O3)c1 (stereo not given),–,0.92 µM (active)
Cc1c(C(=O)NCCCc2ccccc2)cccc1[N+](=O)[O-],-11.1%,–
Cc1ccc2c(c1)C1C[N+](C)(CC(=O)c3ccccc3)CCC1N2C(=O)c1ccccc1Cl (stereo not given),8.16%,–
COc1cncc(-c2cnc3sc(NCCc4ccccn4)nn23)c1,–,13 µM (active)
O=c1c2ccccc2cnn1Cc1n[nH]c(=S)n1-c1ccccc1F,-6.52%,–
OC(COc1cccc(OCC(O)CN2CCCC2)c1)CN1CCCC1 (stereo not given),2.76%,–
CCN1C(=O)/C(=C\N2CCOCC2)SC1=S,-17.2%,–
O=C(NNC(=O)c1cccc(S(=O)(=O)Nc2ccc(Cl)cc2)c1)c1ccc(=O)[nH]c1,27.3%,–
Cc1ccc(S(=O)(=O)NCCC(=O)NNC(=O)C2COc3ccccc3O2)cc1 (stereo not given),-20.6%,–
CCCCN(C(=O)C(CCSC)N1C(=O)c2ccccc2C1=O)c1c(N)n(CCC)c(=O)[nH]c1=O (stereo not given),19%,–
O=c1ccn([C@@H]2O[C@H](CNS(=O)(=O)c3cc4ccccc4s3)[C@@H](O)[C@H]2O)c(=O)[nH]1,-15.3%,–
Cc1ccc(-c2c[n+](CC(=O)Nc3ccccc3)c3n2CCC3)cc1,–,11.6 µM (active)
O=C(O)c1cc([N+](=O)[O-])c(Nc2cccc3ccccc23)c([N+](=O)[O-])c1,-10%,–
O=C(CN1C(=O)c2ccccc2C1=O)NCc1ccc(C(=O)O)cc1,-16.5%,–
Cc1cccc2[nH]c(CN(C)C(=O)C3CCC(=O)N(CCc4ccccc4)C3)nc12 (stereo not given),-10.5%,–
Cc1ccc(NC(=O)O/N=C/c2cccc([N+](=O)[O-])c2)cc1,11.3%,–
CCOc1ccc2nc(NCCNC(=O)C(C)(C)C)c(C)cc2c1,3.35%,–
CCSC1(SCC)N=C(N)C2(C#N)C(c3ccccc3)NC(C)=CC12C#N (stereo not given),-15%,–
CCOC(=O)Nc1ccc2c(c1)N(C(=O)CCCl)c1ccccc1[S@]2=O,–,3.66 µM (active)
CC(=O)N1CCC2(CCCN(Cc3ccc(C#N)cc3)C2)CC1,0.656%,–
O=C(CCNS(=O)(=O)c1ccc(Br)s1)NCc1ccccc1Cl,-6.47%,–
CCOC(=O)C1=C(c2ccccc2)O/C(=C(/C(=O)OC)C(F)(F)F)S1,-21.6%,–
Cc1cc(C)n(CCNC(=O)CC2C(=O)NCCN2Cc2ccc(C)o2)n1 (stereo not given),9.42%,–
CN(C(=O)COC(=O)c1cc(-c2ccco2)nc2ccccc12)C1CCS(=O)(=O)C1 (stereo not given),11%,–

SMILES,"activity change, negative = growth inhibition",Potency
CCOC(=O)c1c(NC(=O)CCl)sc(C(=O)N(CC)CC)c1C,–,13 µM (active)
Cc1cc(N/N=C\c2ccc(Br)cc2)nc(-n2nc(C)cc2C)n1,–,2.91 µM (active)
COc1ccccc1OCC(O)CN1CCOCC1 (stereo not given),-2.17%,–
CCN(CC)CC(=O)Nc1nn(-c2ccccc2)nc1C(N)=O,1.58%,–
C=CCn1c(SCC(=O)NCc2ccccc2)nnc1-c1cc(Br)ccc1O,-18%,–
Cc1cccc(N2CC(C(=O)Nc3ccccc3N3CCCC3)CC2=O)c1C (stereo not given),-8.58%,–
Cc1cc(=O)oc2cc(OC(C)C(=O)Nc3ccc(N4CCOCC4)cc3)ccc12 (stereo not given),-14.8%,–
COC(=O)C1C(=O)NCC1c1ccc(OC)cc1 (stereo not given),-1.94%,–
Cc1cc(C)cc(NC(=O)Cn2cnc3c(nnn3Cc3ccc(F)cc3)c2=O)c1,0.0292%,–
COc1ccc([N+](=O)[O-])cc1N(CC(O)CN(CC(C)C)CC(C)C)S(=O)(=O)c1ccc(C)cc1 (stereo not given),–,23.1 µM (active)
O=C(CCNS(=O)(=O)c1ccccc1)NCCCc1ccccc1,15.1%,–
Cc1ccc(C)c(C(C)NC(=O)C2CCCO2)c1 (stereo not given),-28.7%,–
CC1(C(=O)NS(=O)(=O)Cc2cccc(Cl)c2)CCN1C(=O)Cc1ccc(Cl)cc1Cl (stereo not given),-1.96%,–
Cc1cccc(C(=O)OCC(=O)Nc2sccc2C(N)=O)c1C,-9.13%,–
CCCc1nnc(NC(=O)c2cc(OC)cc(OC)c2)s1,-14.6%,–
O=C(NCc1ccc2c(c1)OCO2)C12CC3CC(CC(C3)C1)C2,-22.8%,–
CCc1ccccc1NC(=S)N(CCN1CCCCCC1)Cc1ccco1,-1.1%,–
CN(C)CCN(C(=O)C1=COCCO1)c1nc2ccc(Cl)cc2s1,-15.7%,–
O=C(CCCCCN1C(=O)c2cccc3cccc(c23)C1=O)NCc1ccco1,-20.4%,–
CC(=O)c1ccc(NC(c2ccc(F)cc2)c2nnc(-c3ccccc3)o2)cc1 (stereo not given),–,8.2 µM (active)
CN(C)N=Nc1ccc2nc[nH]c2c1,-13.4%,–
Cc1ccccc1NC(=O)NNC(=O)OC(C)(C)C,-0.379%,–
Cc1ccc(NC(=O)CN(C)C(=O)c2ccc(Br)o2)cc1,-27.8%,–
CCN(CC)CCn1cnc2c1c(=O)n(CCOC(=O)c1cc(OC)c(OC)c(OC)c1)c(=O)n2C,0.412%,–

SMILES,"activity change, negative = growth inhibition",Potency
CCCc1c(C)nc2c(Br)cccc2c1Cl,-2.83%,–
O=C(CCCN1C(=O)C2C3C=CC(C3)C2C1=O)N1CCN(c2ccccc2)CC1 (stereo not given),2.5%,–
Cc1ccc(NC(=O)CN2c3ccccc3S(=O)(=O)c3ccccc32)cc1F,–,18.4 µM (active)
Cc1nn(-c2ccccc2)c(CC(C)(C)C(=O)O)c1C(=O)O,-4.67%,–
CCC1(C(=O)c2ccccc2)C(c2cccc([N+](=O)[O-])c2)C1(C(=O)OC)C(=O)OC (stereo not given),–,13 µM (active)
CN(C)S(=O)(=O)N1CCC(Oc2cccc(C(=O)NCCCC3CCCC3)c2)CC1,–,7.31 µM (active)
CCN(C(=O)COC(=O)CCC(=O)c1cccs1)C1CCCCC1,-9.9%,–
Cc1nc(CN(C)C(=O)CC2C(=O)NCCN2Cc2ccc(F)cc2)cs1 (stereo not given),-2.58%,–
CC(C)CC(=O)N1CCC(O)(CS(=O)(=O)Cc2ccccc2)CC1,5.44%,–
O=C(NC1=CC(=O)c2ccccc2C1=O)c1ccccc1,–,1.16 µM (active)
COc1ccc(S(=O)(=O)NCC2CCCN(C(=O)c3occc3C)C2)cc1 (stereo not given),4.89%,–
COc1ccccc1NC(=O)COC(=O)c1ccccc1SCC(=O)N1CCCC1,-5.43%,–
N=C1C(c2nc3ccccc3s2)=C(O)CN1NC(=O)c1ccc([N+](=O)[O-])cc1,–,23.1 µM (active)
COc1ccc2c(Cl)c(C(=O)NCc3ccco3)sc2c1,-25.1%,–
CCCCNS(=O)(=O)c1ccc(S(=O)(=O)n2cnc3ccccc32)cc1,2.54%,–
COc1ccc(C(=O)Nc2cc(C)ccc2NC(=O)COc2ccccc2)cc1,-8.06%,–
O=c1ccc2c(-c3ccccc3S(=O)(=O)O)c3ccc(O)c(O)c3oc-2c1O,–,11.6 µM (active)
COC(=O)c1cccc(NC(=O)CN2CCC(NC(=O)c3cc(OC)c(OC)c(OC)c3)CC2)c1,–,16.4 µM (active)
COC(=O)c1cccc(N(C(=O)CNC(=O)c2cccs2)C(C(=O)NCC2CCCO2)c2ccc(OC)c(OC)c2)c1 (stereo not given),-19.2%,–
C#CCNC(=O)C[C@@H]1C[C@@]2(C(=O)OCC)CCCC=C2N(Cc2ccco2)C1=O,-22%,–
CC(=O)Nc1ccc(S(=O)(=O)Nc2nc(-c3ccc(C(C)(C)C)cc3)cs2)cc1,-17.4%,–
Oc1ccc(/C=N/Nc2ccc(C(F)(F)F)cn2)cc1O,–,2.59 µM (active)
